# In PubChem BioAssay AID602399 (Sanford-Burnham Center for Chemical Genomics, 2012):
# The campaign covered roughly 360,000 compounds. About 2,800 (0.78%) were called active. For the sample, actives were picked, then their nearest neighbours and some compounds at random. Values without a mark were called inactive. Cut-off read from the data, not from the text of the source: active = inhibition above about 26%; inactive = the rest.
# System: Nicotinate-nucleotide adenylyltransferase NadD (Staphylococcus aureus N315)
# Test: S. aureus NadD enzyme activity blockers – biochemical, colorimetric, uHTS, primary screen (AID 602399)
# Conditions: purified NadD enzyme, colorimetric absorbance read-out; at 20 µM; active compounds read high
row,Compound,inhibition
1,COC(=O)CN1C(=O)C2(C(C(=O)OC)=C(N)Oc3ccccc32)C2=C1CC(C)(C)CC2=O (stereo not given),-11.2%
2,Cc1cccc(NC(=O)N2CC3CC(C2)c2cccc(=O)n2C3)c1 (stereo not given),-1.21%
3,O=C(Cn1c(=O)n(CC2CS2)c2ccccc21)N1CCCCC1 (stereo not given),-1.82%
4,CCCCCn1c(=O)c(C(=O)NCc2ccccc2)c(O)c2ccccc21,1.88%
5,CCOC(=O)c1c(C)c(C(=O)N2CCC3(CC2)OCCO3)c(C)n1CC,-2.05%
6,CCCCCn1c(=O)c(C(=O)Nc2c(C)n(C)n(-c3ccccc3)c2=O)c(O)c2ccccc21,29.9% (active)
7,CCCCn1c(=O)c(C(=O)Nc2ccccc2Cl)c(O)c2ccccc21,-7.15%
8,CC1(C)C(c2ccccc2)=NC(c2cccnc2)=[N+]1[O-],-1.36%
9,O=C1NC(=O)N(Cc2ccco2)C(=O)/C1=C\c1ccc(-c2ccc(F)cc2)o1,38.2% (active)
10,COC1C(O)C(C)OC(OC2CCC3(C=O)C(CCC4C3CCC3(C)C(C5=CC(=O)OC5)CCC43O)C2)C1O (stereo not given),-4.34%
11,COC(=O)C1=C(c2cc3ccccc3o2)C[C@@H]2CC[C@H]1N2C(=O)NC1CCCCC1,0.201%
12,c1cc2c(cc1C1OCC3C(c4ccc5c(c4)OCO5)OCC13)OCO2 (stereo not given),1.25%
13,COc1cccc(-c2nc3ccc(N4CCN(C)CC4)cc3[nH]2)c1,-5.51%
14,O=c1[nH]c(CN2CC=C(c3ccccc3)CC2)nc2scc(-c3cccs3)c12,29.6% (active)
15,CC1=CC(=Cc2sc3ccccc3[n+]2C)C=C(C)O1,1.49%
16,COC1=C[C@@H]2[C@@H]3Cc4ccc(OC)c(O)c4[C@]2(CCN3C)CC1=O,3.24%
17,CCN1C(=O)NC(=O)C2(CCCC2)C1=O,1.24%
18,Cc1cccc(N2C(=O)NC(=O)/C(=C\c3cnn(-c4ccccc4)c3)C2=O)c1,31.6% (active)
19,COCc1cc(OC(=O)N(C)C)nc(-c2ccc(C)c(Cl)c2)n1,-4.84%
20,Clc1ccc2nc3c(c(-c4ccccc4)c2c1)CNCC3,-4.51%
